Results filed as inconclusive are left out. Calls of active or inactive are those of the source. Calls come from the whole dose curve; as a rule, active = well fitted inhibition curve with a large enough effect; inconclusive = small, poorly fitted or top-dose-only effect, or effect the other way; inactive = flat fitted curve, though single readings scatter.
molecular target: Lysosomal acid glucosylceramidase (Homo sapiens) (UniProt P04062); experiment: qHTS Assay for Inhibitors and Activators of N370S glucocerebrosidase as a Potential Chaperone Treatment of Gaucher Disease: Purified N370S Glucocerebrosidase Cleavage of Glucosylceramide; details: purified N370S GCase; series mostly up to 77.6 µM; activity change, negative = inhibition: at the top concentration
Sequence (P04062 whole entry N409S): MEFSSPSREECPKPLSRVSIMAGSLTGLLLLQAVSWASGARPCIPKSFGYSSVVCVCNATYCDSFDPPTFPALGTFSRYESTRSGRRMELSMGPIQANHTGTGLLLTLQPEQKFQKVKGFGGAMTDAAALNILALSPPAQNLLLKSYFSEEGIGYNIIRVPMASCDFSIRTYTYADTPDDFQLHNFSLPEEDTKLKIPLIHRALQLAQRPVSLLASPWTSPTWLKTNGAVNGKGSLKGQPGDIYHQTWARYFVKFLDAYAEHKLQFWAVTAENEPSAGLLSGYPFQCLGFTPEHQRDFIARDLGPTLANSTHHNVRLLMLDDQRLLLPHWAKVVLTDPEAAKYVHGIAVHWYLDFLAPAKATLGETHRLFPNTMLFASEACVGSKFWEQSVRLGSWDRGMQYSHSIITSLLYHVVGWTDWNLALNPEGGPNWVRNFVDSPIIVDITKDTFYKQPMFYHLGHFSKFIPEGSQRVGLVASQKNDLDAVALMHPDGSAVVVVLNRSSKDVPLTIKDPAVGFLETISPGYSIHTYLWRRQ
Description: NIH Chemical Genomics Center [NCGC]
NIH Molecular Libraries Probe Production Centers Network [MLPCN]
Assay Submitter (PI): Wei Zheng
Glucocerebrosidase (GC) catalyzes the hydrolysis of beta-glucocerebroside to glucose and ceramide in lysosomes. Mutations in the glucocerebrosidase gene result in Gaucher disease, an autosomal recessive lysosomal storage disorder. Many of the mutations encountered in patients with Gaucher disease are missense alterations that may cause misfolding, decreased stability and/or mistrafficking of this lysosomal protein. […] These inhibitors include iminosugar analogs and three non-iminosugar inhibitors identified from a previous HTS of 62,000 compounds with the wild type recombinant enzyme. However, the enhancement of enzyme activity by the chaperone action of an enzyme inhibitor must be balanced against the direct inhibition of the enzyme. An enzyme activator could also function as a chaperone by binding to the enzyme and helping to correct its misfolding and mistrafficking. While activators for GC have not yet been identified, they may have better therapeutic potential than inhibitors. Therefore the discovery and development of chemical activators may provide a new strategy for the chaperone therapy.
We have optimized a new assay using N370S mutant GC derived from the spleen of a Gaucher patient. […] In addition, the MLPCN compound library has expanded, which increases the chance of finding new and better probes.
This assay characterizes compound activity using purified, mutant enzyme cleavage of the native substrate for the enzyme instead of mutant enzyme from tissue homogenate. Compound activity differences may be due to the absence of endogenous cofactors found in tissue homogenate as well as inherent differences in enzyme stability and catalytic activity using the difference substrates.
NCGC Assay Protocol Summary:
This is an enzyme assay using glucosylceramide from soy (Avanti Polar Lipids Catalog #: 131304P) as the substrate and recombinant human glucocerebrosidase as the enzyme preparation. Upon hydrolysis of the substrate, the glucose product can be detected using the Amplex Red Glucose Oxidase Assay Kit (Invitrogen catalog #: A22189). The product of this reaction can be read with a fluorescence plate reader with an excitation at 573 nm and an emission at 610 nm. Data were normalized to the controls for basal activity (without enzyme) and 100% activity (with enzyme). The AC50 values were determined from concentration-response data modeled with the standard Hill equation.
Assay buffer for enzyme reaction: 50 mM citric acid (titrated with potassium phosphate to pH 5.9), 0.01% Tween-20 (pH 5.9 is an optimal condition for this enzyme assay)
Assay buffer for Amplex Red reaction: Tris-HCl, pH 7.5
1536-well assay protocol for the glucocerebrosidase assay:
(1) Add 2 ul/well glucocerebrosidase enzyme solution (5 nM final)
(2) Add 23 nL compounds in DMSO solution. The final titration was 0.7 nM to 77 uM.
(3) Add 1 ul of glucosylceramide solution (50 uM final)
(4) Incubate at 37C for 40 min
(5) Add 2 ul tris-HCl buffer with Amplex Red reagents
(6) Incubate 45 min at room temperature.
(7) Detect the assay plate in a ViewLux plate reader (PerkinElmer) with Ex=573 nm and Em=610nm.
Keywords: Glucocerebrosidase, beta-glucosidase, Gaucher Disease, pharmacological chaperone, chaperone therapy, high throughput screening, glucocerebrosidase inhibitor, MLSMR, MLSCN, NIH Roadmap, qHTS and NCGC

Activity change, negative = inhibition, inactive:
CC1(C)CC(=O)C2=C(C1)c1c(ccc3ccccc13)NC2c1ccc(Br)o1 (stereo not given) 13.7%, COc1ccc(-c2nc(N3CCN(S(=O)(=O)c4ccc(C)cc4)CC3)c3ccccc3n2)cc1 22.7%, COc1cccc(CN(C)c2nc(-c3cccs3)nc3ccccc23)c1 -8.66%, COc1ccc(-c2nc(N3CCN(S(=O)(=O)c4ccccc4)CC3)c3ccccc3n2)cc1 18.5%, O=S(=O)(c1cccc2ccccc12)N1CCN(c2nc(-c3cccs3)nc3ccccc23)CC1 -9.47%, Cc1cc(C)n2ncc(C(=O)Nc3ccc(Cl)c(Cl)c3)c2n1 13.9%, CCOc1ccc(N(CC(=O)Nc2ccc(C)cc2)S(=O)(=O)c2c(C)[nH]c(=O)[nH]c2=O)cc1 -20.8%, CCC(=O)OCCNc1nc(-c2ccccc2)nc2ccccc12 6.09%, OCCNc1nc(-c2cccs2)nc2ccccc12 -15.8%, c1ccc2c(NCC3CCCO3)nc(N3CCOCC3)nc2c1 (stereo not given) -8.4%, NS(=O)(=O)c1ccc(S(=O)(=O)N2CCN(c3nc(-c4cccs4)nc4ccccc34)CC2)cc1 -13.7%, N#Cc1ccc(S(=O)(=O)N2CCN(c3nc(-c4cccs4)nc4ccccc34)CC2)cc1 -5.08%, Cc1cccc(/C=N/NC(=O)NC23CC4CC(CC(C4)C2)C3)n1 -1.18%, CCc1ccc(NC(=O)c2cnn3c(C(F)F)cc(C)nc23)cc1 -7.13%, Cc1ccccc1-c1nccc(NCc2cccs2)n1 10.1%, Cc1ccc(NC(=O)COc2ccccc2C(=O)Nc2ccccc2)cc1Cl 2.52%, O=S(=O)(c1ccccc1)N1CCN(c2nc(-c3ccc(F)cc3)nc3cc(Cl)ccc23)CC1 12.6%, O=S(=O)(c1ccccc1C(F)(F)F)N1CCN(c2nc(-c3cccs3)nc3ccccc23)CC1 4.16%, O=S(=O)(Cc1ccccc1)N1CCN(c2nc(-c3cccs3)nc3ccccc23)CC1 -0.322%, c1csc(-c2nc(NCC3CCCO3)c3ccccc3n2)c1 (stereo not given) -6.96%, Cc1ccc(-c2nc(N3CCN(S(=O)(=O)c4ccc(F)cc4)CC3)c3ccc(Cl)cc3n2)cc1 -6.45%, COc1ccccc1NC(=O)COc1ccccc1C(=O)Nc1ccccc1 -31%, O=C(CSc1nccc(-c2cccs2)n1)Nc1cccc(Cl)c1 25.1%, COc1ccccc1OCC(=O)Nc1oc(-c2ccccc2)c(-c2ccccc2)c1C#N -5.84%, O=C(Nc1cc(Br)ccc1O)c1cnn2c(C(F)F)cc(C3CC3)nc12 -28.3%, O=S(=O)(c1ccc(Cl)cc1)N1CCN(c2nc(-c3cccc(Br)c3)nc3ccccc23)CC1 6.57%, COc1ccc(S(=O)(=O)N2CCN(c3nc(-c4cccs4)nc4ccccc34)CC2)cc1 2.55%, N=c1c2c(-c3ccccc3)c(-c3ccccc3)n(Cc3ccco3)c2ncn1CCCn1ccnc1 -8.82%, CSc1ccc(NC(=O)Nc2cc(C)ccn2)cc1 -12.3%, COc1ccccc1C(=O)COC(=O)c1ccccc1OCC(=O)Nc1ccc(SC(F)F)cc1 -9.62%, O=S(=O)(c1ccc2c(c1)OCCO2)N1CCN(c2nc(-c3ccccc3)nc3ccccc23)CC1 7.83%, O=C(COc1ccccc1C(=O)c1cnn(-c2ccccc2)c1)Nc1ccccc1 -6.49%, O=S(=O)(c1ccc2ccccc2c1)N1CCN(c2nc(-c3cccs3)nc3ccccc23)CC1 -5.05%, O=C(c1ccc2c(c1)OCCO2)N1CCN(c2nc(-c3cccs3)nc3ccccc23)CC1 9.84%, O=S(=O)(c1ccccc1Cl)N1CCN(c2nc(-c3cccs3)nc3ccccc23)CC1 1.96%

Potency, active:
O=S(=O)(c1ccc(Cl)cc1)N1CCN(c2nc(Nc3cc(Cl)ccc3O)nc3ccccc23)CC1 14.1 µM, Cc1cc(C)cc(N(CC(=O)NC2CCCCCC2)S(=O)(=O)c2c(C)[nH]c(=O)[nH]c2=O)c1 14.1 µM, CC(C)(C)C(=O)OCCNc1nc(-c2ccccc2)nc2ccccc12 39.8 µM, Cc1cc(C)cc(N(CC(=O)NC2CCC(C)CC2)S(=O)(=O)c2c(C)[nH]c(=O)[nH]c2=O)c1 (stereo not given) 35.5 µM, S=C(NCCCc1cnc[nH]1)NCCCN(Cc1ccc(Cl)c(Cl)c1)c1ccc(Br)cn1 44.7 µM
